Screening results from PubChem.
TDP1 cell CPT: qHTS for Inhibitors of human tyrosyl-DNA phosphodiesterase 1 (TDP1): qHTS in cells in presence of CPT; Potency, µM (series often up to 46.2 µM), hits mostly inhibitors; actives 12% (n = 420,000); chicken DT40 Tdp1-/-;hTDP1 cells + 20 nM CPT, ATP luminescence, 48 h; also: nearly all actives have a fitted effect of over 55% in size
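Cell growth measured by CellTiter-Glo luminescence after a minimum 48 h, 37 C compound exposure with 20 nM CPT in Tdp1-knockout DT40 cells stably expressing hTDP1, seeded 400/well; qHTS titration format.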
HT1080 IDH1KD tx: qHTS for induction of synthetic lethality in tumor cells producing 2HG: qHTS for the HT-1080-IDH1KD cell line. HT-1080 IDH1 knockdown viability, ATP luminescence, 48 h. Potency, µM (titrated, usually from 46.1 µM), most hits filed as cytotoxic. actives 2% (n = 360,000). AID 686971, 2013
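% activity derives from luminescence (CellTiter-Glo), normalised to DMSO and no-cell wells. HT-1080-IDH1KD cells, 750/well, had 48 h compound exposure at 37 °C.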
HepG2 tox: qHTS for Inhibitors of TGF-b: Cytotox Counterscreen; HepG2 CAGA-GFP viability, ATP luminescence, 18 h; Potency, µM (top dose mostly 46.1 µM), usual class: cytotoxic; actives 0.76% (n = 410,000)
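HepG2 CAGA-GFP cells (1000/well, DMEM with 1% FBS) received compound, then TGF-beta at 500 pg/mL final, and were incubated 18 hours at 37 degrees C. Viability was read by CellTiter-Glo luminescence. Media-only wells were set as complete cell-killing and DMSO as no toxicity.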
TGFb inhibitor: qHTS for Inhibitors of TGF-b; actives 1.2% (n = 410,000); Potency, µM (series often up to 46.1 µM), hits mostly inhibitors; AID 588855, 2011; HepG2 CAGA-GFP TGF-b/SMAD3 reporter, GFP fluorescence, 18 h; TGF-beta stimulated, 500 pg/mL final; also: nearly all actives have a fitted effect of over 65% in size
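GFP signal (ex488/em500-530) from TGF-beta-stimulated HEPG2 CAGA-GFP cells, 500 pg/mL final, 18 h at 37 degrees C in DMEM plus 1% FBS, normalized to unstimulated and DMSO-stimulated controls.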
DT40 TDP1 no CPT: qHTS for Inhibitors of human tyrosyl-DNA phosphodiesterase 1 (TDP1): qHTS in cells in absence of CPT; DT40 Tdp1-/- hTDP1 cells, no CPT, ATP luminescence, 48 h; Potency, µM (top dose mostly 46.2 µM), actives largely listed as inhibitors; actives 15% (n = 420,000); also: nearly all actives have a fitted effect of over 55% in size
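Compound effects on proliferation are scored in DT40 Tdp1-/-;hTDP1 cells in the absence of CPT. ATP levels (CellTiter-Glo luminescence) are recorded after a ≥48 hr, 37 °C incubation.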
HT1080NT lethal: qHTS for induction of synthetic lethality in tumor cells producing 2HG: qHTS for the HT-1080-NT fibrosarcoma cell line. HT-1080-NT fibrosarcoma viability, CellTiter-Glo ATP luminescence, 48 h. Potency, µM (series often up to 46.1 µM), actives largely listed as cytotoxic. actives 1.6% (n = 360,000). AID 686970, 2013;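 also: NT is the 2HG producing partner of a matched IDH1 knockdown line; nearly all actives have a fitted effect of over 55% in size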
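Luminescent CellTiter-Glo readout after 48 hours of compound exposure at 37 degrees C defined viability of HT-1080-NT cells. Activity was normalized to DMSO wells and cell-free media wells; concentration-response curves were fitted and assigned curve classes.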
A number is an active result; 0 = inactive; ? = inconclusive; - = not tested or not shown; [ ] = remark or other dose. An excerpt weighted towards active compounds, which were near 17% of everything screened. Calls follow the shape of the dose curve; as a rule, active = well fitted curve in the direction sought with a large enough effect; inconclusive = small, poorly fitted or top-dose-only effect, or another doubt; inactive = no such curve, though single readings can be large; an effect the other way counts as inactive or inconclusive.

SMILES	TDP1 cell CPT	HT1080 IDH1KD tx	HepG2 tox	TGFb inhibitor	DT40 TDP1 no CPT	HT1080NT lethal
COc1ccccc1OCCCOc1ccc(/C=C2\SC(=O)NC2=O)cc1OC	16µM	?	0	0	13µM	0
Oc1ccccc1-c1nnc(COc2ccc(Cl)cc2Cl)o1	21µM	0	0	0	?	0
COc1ccccc1-c1ccc2c(c1)C(C)(Cc1cc(Cl)ccc1C(F)(F)F)C(=O)N2 (stereo unspecified)	?	?	0	17.8µM	?	?
CN=c1scc(-c2ccc(OC)cc2)n1/N=C(\C)c1cccnc1	?	?	0	0	18µM	?
COc1cccc(-c2ccc(NC(=O)C3CCCN(Cc4cnn(C)c4)C3)cc2)c1 (stereo unspecified)	?	16µM	0	0	?	?
COc1ccc(/C=N/n2nnnc2N)c(OC)c1	0	0	0	0	0	0
O=C(N/N=C/C=C/c1ccccc1)c1ccncc1	?	0	0	0	20.6µM	0
CCc1ccc(CN(C(=O)c2oc3ccccc3c2C)C2CCS(=O)(=O)C2)cc1 (stereo unspecified)	?	0	0	?	18.4µM	0
COc1cc2[nH]c(=S)nc(NCc3cccs3)c2cc1OC	0	0	0	0	23µM	0
CCCN(Cc1cc2cccc(C)c2[nH]c1=O)C(=O)c1cccc(Cl)c1	?	-	0	0	?	-
CCn1c(CN2CCC(C)CC2)nc2cc(NC(=O)c3cccc([N+](=O)[O-])c3)ccc21	15µM	-	0	0	23µM	-
COc1ccc([N+](=O)[O-])cc1NC(=O)CSc1ccccc1	0	0	0	0	?	0
Cc1ccc(N=C2C(=O)Nc3ccc(Br)cc32)cc1	18µM	?	0	0	12µM	?
O=C(Nc1ccncc1)c1cccc(S(=O)(=O)N2CCOCC2)c1	0	0	0	0	?	0
Cc1cc(-c2ccccc2)nc(N/N=C/c2ccc(O)cc2O)n1	?	2.06µM	0	?	18.4µM	?
CCCNCC1COc2ccccc2O1 (stereo unspecified)	0	0	0	0	0	0
O=C(/C(=C/c1ccc(Cl)cc1)c1nc2ccccc2[nH]1)c1ccccc1	13µM	4.1µM	2.5µM	5µM	7.3µM	2.9µM
CN1C[C@H]2CON(C)[C@H]2C[C@H]1c1cccc(-c2ccc(C#N)cc2)c1	0	0	0	0	0	0
COc1ccc(N2CCN(CCC(=O)c3ccc4ccccc4c3)CC2)cc1	18µM	?	0	11µM	15µM	?
CCOC(=O)c1sc2nc(N3CCOCC3)c3c(c2c1N)CC(C(C)C)OC3 (stereo unspecified)	8.2µM	0	0	0	0	0
Clc1ccc(-c2nnc(-c3ccc4ccccc4c3)o2)cc1	0	0	0	0	0	0
Cc1cccc(NC(=O)c2ccccc2NC(=O)c2ccccc2)n1	?	0	0	?	18.4µM	0
CCOc1ccccc1CNC(=O)Cn1nc(N2CCN(c3ccccc3)CC2)ccc1=O	21µM	-	0	0	21µM	-
CCCCn1c(-c2cccs2)nc2nc3ccccc3nc21	?	0	0	0	23.1µM	0
CC(C)(C)C(=O)Nc1ccc(NC(=O)c2ccco2)nc1	0	0	0	0	0	0
SMILES	TDP1 cell CPT	HT1080 IDH1KD tx	HepG2 tox	TGFb inhibitor	DT40 TDP1 no CPT	HT1080NT lethal
COc1ccc(N(CC(=O)NCCSc2ccccc2)S(=O)(=O)c2ccccc2)c(OC)c1	?	0	0	?	13µM	0
O=C1c2ccccc2C(=O)c2c(O)ccc(O)c21	0[9.04 µM]	-	-	-	0[9.04 µM]	-
O=C(CSc1nc2ccccc2n1CCc1ccccc1)N1CCOCC1	?	0	0	?	?	0
OCC1OC(n2cnc3c(NCCc4ccccc4)ncnc32)C(O)C1O (stereo unspecified)	0	?	0	0	0	2.1µM
Cc1ccccc1OCC(O)CN(CCO)Cc1ccccc1 (stereo unspecified)	0	?	0	0	0	0
Oc1ccc(/C=N/N2CCN(C3c4ccccc4-c4ccccc43)CC2)cc1	0	0	17.8µM	12.6µM	0	0
CC(=O)Nc1nc2ccc(S(=O)(=O)N3CCCCC3)cc2s1	0	0	0	?	0	0
Cc1cc[n+](C2CCCCC2)c2ccccc12	?	-	0	0	?	-
CCN(CC)c1ccc(/C=N/NC(=O)CCC(=O)NCc2ccccc2)c(O)c1	5.17µM	?	0	0	5.17µM	0
CCOC(=O)N1CCC(NC(=O)C2CCCN(Cc3nc(-c4cccc(Cl)c4)oc3C)C2)CC1 (stereo unspecified)	0.82µM	0	0	0	0.73µM	0
Cc1ccc(-c2cc3c(n2-c2ccccc2F)CC(C)(C)CC3=O)cc1	18µM	-	0	0	13µM	-
Cc1ccc(NC(=O)CSc2ccc(-c3ccccn3)nn2)c(C)c1	?	0	0	0	?	0
Cc1nc2c(c(C)c1CCC(=O)Nc1cccc(C(F)(F)F)c1)c(=O)n(C)c(=O)n2C	?	-	0	?	16µM	-
CN(c1cccc(NC(=O)c2ccc(C(C)(C)C)cc2)c1)S(C)(=O)=O	23µM	?	0	0	21µM	23µM
O=C(CN1C=NS(=O)(=O)c2ccc(C(F)(F)F)cc21)Nc1cccc(C(F)(F)F)c1	0	-	0	0	0	-
CC(C)CCOc1ccc(C(=O)NN2C(=O)NC3(CCCCC3)C2=O)cc1	?	0	0	0	?	0
